Experimental findings from PubChem BioAssay (Tox21) are described below.

Experiment [1] can be described thus: qHTS assay to identify small molecule agonists of the peroxisome proliferator-activated receptor delta (PPARd) signaling pathway - cell viability counter screen (AID 743211). Further: nearly all actives have a fitted effect of over 55% in size. In short, it runs like this: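 Following 5 h plating at 37 C and 5% CO2, PPARd UAS-bla HEK293H cells took up test compounds for 17 h. Viability was quantified by luminescence 30 min after CellTiter-Glo addition at room temperature.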

Experiment [2] in a line: qHTS assay to identify small molecule antagonists of the peroxisome proliferator-activated receptor delta (PPARd) signaling pathway - cell viability counter screen (AID 743213). Further: nearly all actives have a fitted effect of over 50% in size. In short, it runs like this: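 In this counter screen, HEK293H cells carrying a UAS-beta-lactamase reporter are co-treated with test compounds and 300 nM L165041 (final) for 17 h at 37 C; cell viability is quantified by CellTiter-Glo luminescence.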
(qHTS replaces the single test concentration by a dilution series.)

Experiment [3] is described as follows: qHTS assay to identify small molecule agonists of the farnesoid-X-receptor (FXR) signaling pathway - cell viability counter screen (AID 743218). Further: nearly all actives have a fitted effect of over 45% in size. Put shortly:
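FXR-UAS-bla HEK 293T cells exposed to compounds for 16 h at 37C. Cytotoxicity read in the same wells by CellTiter-Glo luminescence after 30 min at room temperature, following the beta-lactamase FRET read.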

The nature of experiment [4]: qHTS assay to identify small molecule antagonists of the farnesoid-X-receptor (FXR) signaling pathway - cell viability counter screen (AID 743221; active means well fitted cell-killing curve with a large enough effect in the repeat runs, not every such curve was filed as active; further: nearly all actives have a fitted effect of over 50% in size). Put shortly:
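Compound effects on cell number were measured as CellTiter-Glo luminescence in HEK 293T cells expressing FXR-UAS-bla, after 16 h at 37 C with 50 uM CDCA (final).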

The nature of experiment [5]: qHTS assay to identify small molecule agonists of the vitamin D receptor (VDR) signaling pathway - cell viability counter screen (AID 743224). Further: series mostly up to about 63 µM; nearly all actives have a fitted effect of over 50% in size. Put shortly:
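VDR-bla cells, 4 h after plating, exposed to compounds for 16 h at 37C; viability then read in the same wells as CellTiter-Glo luminescence after 30 min at room temperature, following the bla FRET read.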

Experiment [6] is described as follows: qHTS assay to identify small molecule antagonists of the vitamin D receptor (VDR) signaling pathway - cell viability counter screen (AID 743225). Further: nearly all actives have a fitted effect of over 50% in size. In short, it runs like this: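 In this counter screen, VDR-bla HEK 293T cells receive test compound plus 3 nM final calcitriol for 16 h at 37C. Room-temperature steps of 2 h with the beta-lactamase substrate, then 30 min with CellTiter-Glo, precede the luminescence read.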

Experiment [7] is described as follows: qHTS assay to identify small molecule agonists of the NFkB signaling pathway - cell viability counter screen (AID 1159515; calls by dose curve; further: series mostly up to about 61 µM; nearly all actives have a fitted effect of over 55% in size). In short, it runs like this: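 NFkB-bla ME-180 cells, 2,000/well, plated overnight at 37 C; compound added for 5 hr at 37 C. Viability read in the same wells as the bla reporter, by CellTiter-Glo luminescence after 30 min at room temperature.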

A short description of experiment [8]: qHTS assay to identify small molecule agonists of the endoplasmic reticulum stress response signaling pathway (AID 1159516; active means well fitted activation curve with a large enough effect in the signal ratio in the repeat runs, not every such curve was filed as active; the % refers to the signal ratio). Put shortly:
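CellSensor ESRE-bla HeLa cells, 1,500 per well, plated overnight, then exposed to compounds for 5 hr at 37 C. Beta-lactamase reporter read with LiveBLAzer B/G FRET substrate after 2 hr at room temperature, 405 nm excitation, 460 and 530 nm emission.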

A short description of experiment [9]: qHTS assay to identify small molecule agonists of the endoplasmic reticulum stress response signaling pathway - cell viability counter screen (AID 1159517; calls by dose curve). In short, it runs like this: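 Cells, HeLa ESRE-bla; density, 1,500/well; dosing, 5 hr at 37 C, 5% CO2; readout, CellTiter-Glo luminescence after 30 min RT.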
Experiment [10] can be described thus: qHTS assay to identify small molecule antagonists of the retinoid-related orphan receptor gamma (ROR-gamma) signaling pathway - cell viability counter screen (AID 1159520). Further: nearly all actives have a fitted effect of over 50% in size. In short, it runs like this: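 Cytotoxicity was read from cellular ATP (CellTiter-Glo luminescence) after 16 hr at 37 C with 1 uM doxycycline induction. The inducer was added 2 hr after compound transfer to Tet-on ROR gamma CHO cells.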

Experiment [11] can be described thus: qHTS assay to identify small molecule agonists of the AP-1 signaling pathway - cell viability counter screen (AID 1159525; calls by dose curve; further: nearly all actives have a fitted effect of over 55% in size). In short, it runs like this:
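Luminescent ATP readout (Cell Titer Glo, 30 min RT), normalised to DMSO and tetra n-octyl ammonium bromide controls. Cells were ME-180 AP-1-bla in 0.5% dialyzed FBS Opti-MEM, with a 5 h, 37 °C compound exposure.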

Experiment [12] can be described thus: qHTS assay to identify small molecule agonists of the AP-1 signaling pathway (AID 1159526; calls by dose curve).
The target of experiment [13] is Retinoic acid receptor RXR-alpha (Homo sapiens) (UniProt P19793). The experiment is described as follows: qHTS assay to identify small molecule agonists of the RXR signaling pathway (AID 1159527; calls by dose curve; further: nearly all actives have a fitted effect of over 35% in size). In short, it runs like this:
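Fluorescence ratio readout (460 vs 530 nm) from GeneBLAzer RXR-alpha HEK 293T cells after 16 hr compound treatment; cells seeded 5 hr beforehand in low-serum, charcoal-stripped medium.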

For experiment [14], the target named is Peroxisome proliferator-activated receptor delta (Homo sapiens) (UniProt Q03181). As to the kind of experiment: qHTS assay to identify small molecule agonists of the peroxisome proliferator-activated receptor delta (PPARd) signaling pathway (AID 743212; calls by dose curve). Put shortly: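 HEK293H UAS-bla reporter cells, human PPARd system; compounds delivered in DMSO after 5 h plating, then at 37 C. Beta-lactamase FRET read, 2 h RT substrate step.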

Experiment [15] shares this target. The experiment is described as follows: qHTS assay to identify small molecule antagonists of the peroxisome proliferator-activated receptor delta (PPARd) signaling pathway (AID 743215; active means well fitted inhibition curve with a large enough effect in the signal ratio in the repeat runs, not every such curve was filed as active; the % refers to the signal ratio;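 further: cells stimulated with agonist L165041 at 300 nM final during compound exposure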; further: potency means the concentration at half of the fitted maximal effect). Put shortly:
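PPARd-bla HEK293H cells (UAS-bla reporter) preincubated 5 h, then given compound plus 300 nM final L165041 agonist for 17 h at 37 C. Beta-lactamase activity read by LiveBLAzer B/G FRET substrate fluorescence after 2 h at room temperature.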

For experiment [16], the target named is Bile acid receptor (Homo sapiens) (UniProt Q96RI1). As to the kind of experiment: qHTS assay to identify small molecule agonists of the farnesoid-X-receptor (FXR) signaling pathway (AID 743220; active means well fitted activation curve with a large enough effect in the signal ratio in the repeat runs, not every such curve was filed as active; the % refers to the signal ratio). Put shortly: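 Beta-lactamase reporter under UAS control in GeneBLAzer FXR HEK 293T cells (5000/well) measured with LiveBLAzer FRET substrate after 2 h at room temperature. Compound exposure lasted 16 h at 37C.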

Experiment [17] concerns the target Vitamin D3 receptor (Homo sapiens) (UniProt P11473). As to the kind of experiment: qHTS assay to identify small molecule agonists of the vitamin D receptor (VDR) signaling pathway (AID 743222; calls by dose curve). Put shortly:
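VDR-bla cells plated 4 h at 37 C, then exposed to compounds for 16 h at 37 C. Beta-lactamase reporter activity measured by fluorescence after 2 h room-temperature loading with LiveBLAzer B/G FRET substrate.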

Experiment [18] has the same target. As to the kind of experiment: qHTS assay to identify small molecule antagonists of the vitamin D receptor (VDR) signaling pathway (AID 743223; active means well fitted inhibition curve with a large enough effect in the signal ratio in the repeat runs, not every such curve was filed as active; the % refers to the signal ratio). In short, it runs like this: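 Beta-lactamase activity in VDR-bla cells is measured by FRET substrate fluorescence (2 h, room temperature) after cells spend 16 h at 37C with test compound and 3 nM final 1alpha,25-dihydroxyvitamin D3.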

Experiment [19] deals with Nuclear receptor ROR-gamma (Homo sapiens) (UniProt P51449). As to the kind of experiment: qHTS assay to identify small molecule antagonists of the retinoid-related orphan receptor gamma (ROR-gamma) signaling pathway (AID 1159521). Put shortly: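 Screening format: cell-based luciferase reporter in CHO cells with doxycycline-inducible RORγ. Compound pre-exposure lasts 2 h, doxycycline is 1 uM final, induction runs 16 h at 37 C, and ONE-Glo luminescence is read.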

Experiment [20] addresses Bile acid receptor (Homo sapiens) (UniProt Q96RI1). As to the kind of experiment: qHTS assay to identify small molecule antagonists of the farnesoid-X-receptor (FXR) signaling pathway (AID 743217; active means well fitted inhibition curve with a large enough effect in the signal ratio in the repeat runs, not every such curve was filed as active; the % refers to the signal ratio; further: potency means the concentration at half of the fitted maximal effect). Put shortly: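 FXR-UAS-bla HEK 293T cells (beta-lactamase reporter) given compound plus chenodeoxycholic acid (50 uM final), 16 h at 37C. LiveBLAzer B/G FRET substrate added for 2 h at room temperature; fluorescence read.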

The structures appear in SMILES notation. Results filed as inconclusive are left out. Unmarked numbers belong to inactive results. Active and inactive are the calls of the source. Unless noted, the call rests on the fitted dose curve; in most records, active means well fitted curve in the direction sought with a large enough effect in the repeat runs; inconclusive means weak or mixed curves; inactive means no such curve, though single readings can be large; an effect the other way counts as inactive or inconclusive.

Sequence of Peroxisome proliferator-activated receptor delta (Homo sapiens) (Q03181 whole entry, looked up): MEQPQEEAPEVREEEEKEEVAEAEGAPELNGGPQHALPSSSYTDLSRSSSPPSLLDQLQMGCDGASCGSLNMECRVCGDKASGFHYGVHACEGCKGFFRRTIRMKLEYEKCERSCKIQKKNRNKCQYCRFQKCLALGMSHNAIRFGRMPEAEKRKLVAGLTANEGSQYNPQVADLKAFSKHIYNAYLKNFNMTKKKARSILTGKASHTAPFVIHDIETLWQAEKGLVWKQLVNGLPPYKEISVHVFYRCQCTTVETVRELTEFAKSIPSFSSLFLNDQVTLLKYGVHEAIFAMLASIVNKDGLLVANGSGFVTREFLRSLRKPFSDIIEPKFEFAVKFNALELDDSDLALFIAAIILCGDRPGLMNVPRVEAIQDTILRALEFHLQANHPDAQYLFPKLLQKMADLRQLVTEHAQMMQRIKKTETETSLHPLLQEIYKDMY
Sequence of Vitamin D3 receptor (Homo sapiens) (P11473 whole entry, looked up): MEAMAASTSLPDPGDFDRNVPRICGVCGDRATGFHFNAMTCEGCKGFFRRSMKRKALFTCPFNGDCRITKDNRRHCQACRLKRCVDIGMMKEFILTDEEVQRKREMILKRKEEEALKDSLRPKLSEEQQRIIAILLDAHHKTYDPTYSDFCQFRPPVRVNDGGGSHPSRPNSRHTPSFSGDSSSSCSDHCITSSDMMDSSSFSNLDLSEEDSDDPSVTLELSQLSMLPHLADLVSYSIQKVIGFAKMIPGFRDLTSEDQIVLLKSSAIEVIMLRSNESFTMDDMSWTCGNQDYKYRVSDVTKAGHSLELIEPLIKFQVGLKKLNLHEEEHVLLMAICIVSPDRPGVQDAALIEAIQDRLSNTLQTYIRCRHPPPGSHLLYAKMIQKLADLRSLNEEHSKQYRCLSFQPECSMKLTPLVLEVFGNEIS
Sequence of Bile acid receptor (Homo sapiens) (Q96RI1 whole entry, looked up): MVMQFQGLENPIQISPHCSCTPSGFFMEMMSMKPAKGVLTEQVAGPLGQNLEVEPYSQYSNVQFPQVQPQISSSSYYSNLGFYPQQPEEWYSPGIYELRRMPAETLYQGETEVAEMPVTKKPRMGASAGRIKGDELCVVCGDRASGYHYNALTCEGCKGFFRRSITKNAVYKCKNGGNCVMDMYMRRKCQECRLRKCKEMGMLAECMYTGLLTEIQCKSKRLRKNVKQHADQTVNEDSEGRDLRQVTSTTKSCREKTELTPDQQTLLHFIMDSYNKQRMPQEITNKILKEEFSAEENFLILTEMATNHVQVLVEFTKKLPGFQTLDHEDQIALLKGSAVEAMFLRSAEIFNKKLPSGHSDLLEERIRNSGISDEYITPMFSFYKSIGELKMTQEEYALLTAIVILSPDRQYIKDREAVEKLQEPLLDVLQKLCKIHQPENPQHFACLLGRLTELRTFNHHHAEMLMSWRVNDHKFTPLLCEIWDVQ
Sequence of Retinoic acid receptor RXR-alpha (Homo sapiens) (P19793 whole entry, looked up): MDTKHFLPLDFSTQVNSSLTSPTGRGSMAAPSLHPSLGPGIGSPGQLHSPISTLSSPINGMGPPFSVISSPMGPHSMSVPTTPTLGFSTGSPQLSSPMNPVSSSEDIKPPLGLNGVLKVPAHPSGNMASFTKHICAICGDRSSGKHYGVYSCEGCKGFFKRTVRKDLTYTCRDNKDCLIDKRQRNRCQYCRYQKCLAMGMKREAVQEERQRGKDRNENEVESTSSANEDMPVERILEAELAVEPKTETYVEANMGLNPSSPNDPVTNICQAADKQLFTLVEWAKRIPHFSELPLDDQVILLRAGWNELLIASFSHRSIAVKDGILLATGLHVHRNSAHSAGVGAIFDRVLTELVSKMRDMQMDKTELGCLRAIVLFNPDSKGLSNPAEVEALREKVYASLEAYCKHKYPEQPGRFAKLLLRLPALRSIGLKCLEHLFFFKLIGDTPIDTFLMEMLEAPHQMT

In the case of `CC(=O)O.CC(=O)O.CC(=O)O.CC(=O)O.CC(=O)O.CC(=O)O.CC(=O)O.O.O.[Cr].[Cr].[Cr]`, the Potency entry in experiment [1], in experiment [2], in [3], in experiment [4], in experiment [5] and in experiment [6] was “inactive” in each case. In addition, the Potency result in experiment [7], in experiment [8], in experiment [9], in experiment [10], in experiment [11] and in experiment [12] was “inactive” throughout. Besides, in experiment [13], the Potency result was “inactive”.

Consider `c1ccc(Nc2ccc(Nc3ccccc3)cc2)cc1`, for which the Potency entry in [14], in experiment [15], in experiment [16], in experiment [4], in [17] and in experiment [18] was “inactive” throughout. Besides, the Potency result in experiment [6], in [7], in experiment [8], in [9], in experiment [10] and in experiment [19] was “inactive” each time.

As to `C1=CCC=C1`, the Potency entry in experiment [1], in [4], in experiment [17], in [5], in experiment [6] and in experiment [7] was “inactive” in each case. The Potency result in experiment [8], in experiment [9], in experiment [10], in experiment [19] and in experiment [11] was “inactive” throughout.

Consider `CSSC`, for which the Potency result in experiment [1], in experiment [14], in experiment [2], in experiment [4], in [17] and in experiment [18] was “inactive” throughout. Further, the Potency result in experiment [5], in experiment [6], in experiment [7], in experiment [8], in [9] and in experiment [10] was “inactive” in each case. In addition, the Potency entry in experiment [19] and in experiment [11] was “inactive” each time.

Turning to `O=c1c2ccccc2c(=O)c2c1cc(Cl)c1[nH]c3c([nH]c12)c(Cl)cc1c(=O)c2ccccc2c(=O)c13`, the Potency entry in experiment [1], in experiment [14], in [15], in experiment [20], in [3] and in [4] was “inactive” throughout. Moreover, the Potency entry in experiment [17], in experiment [18], in experiment [5], in [7], in experiment [8] and in experiment [9] was “inactive” each time. The Potency result in [10], in experiment [19] and in experiment [11] was “inactive” throughout.

Regarding `CC(C)(C)c1ccc(OP(=O)(Oc2ccccc2)Oc2ccccc2)cc1`, the Potency result in experiment [14], in [16], in experiment [17], in experiment [18], in experiment [7] and in experiment [8] was “inactive” throughout. Besides, the Potency entry in experiment [9], in experiment [10] and in [12] was “inactive” throughout. Moreover, the Potency is 22 µM (active) in experiment [15] and 24.7 µM (active) in experiment [20].

`O=C(Cl)c1ccccc1F`: the Potency result in [1], in experiment [14], in [2], in experiment [15], in experiment [20] and in [3] was “inactive” each time. The Potency result in experiment [4], in experiment [17], in [18], in experiment [5], in experiment [6] and in experiment [7] was “inactive” each time. In addition, the Potency entry in experiment [8], in experiment [9], in experiment [10], in [11] and in experiment [12] was “inactive” each time.

As to `O=S(=O)(NS(=O)(=O)C(F)(F)F)C(F)(F)F`, the Potency result in experiment [1], in experiment [2], in experiment [3], in [4], in experiment [5] and in [6] was “inactive” throughout. Further, the Potency entry in [7], in experiment [8], in experiment [9] and in [10] was “inactive” throughout.

As to `CCCCN(CCCC)C(=S)[S-].CCCCN(CCCC)C(=S)[S-].[Ni+2]`, the Potency entry in experiment [1], in [4], in experiment [17], in [18], in [5] and in [6] was “inactive” each time. The Potency entry in experiment [7], in experiment [8], in [9], in [10], in experiment [11] and in [12] was “inactive” each time. For the same compound, the Potency result in [13] was “inactive”.

`COc1cnc(OC)n2nc(NS(=O)(=O)c3c(OCC(F)F)cccc3C(F)(F)F)nc12`: the Potency entry in experiment [1], in experiment [14], in [2], in experiment [15], in experiment [4] and in experiment [5] was “inactive” in each case. Moreover, the Potency result in [6], in experiment [7], in experiment [8], in experiment [9], in [10] and in [11] was “inactive” in each case. In experiment [12], the Potency result was “inactive”.
